PubChem BioAssay AID651610 (Broad Institute, 2012)
Out of some 360,000 compounds screened, about 3,900 (1.1%) were called active.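 The calls were made as follows: active = mean replicate inhibition score of at least 50 and every replicate individually at or above 50; inconclusive = only one of the two criteria met; inactive = mean below 50 and not all replicates reaching 50.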 This excerpt belongs to a sample that is enriched for actives.

Experiment: blockers of JRFL envelope-mediated fusion – HeLa-JRFL effector, CEM21 target cells, luciferase, primary screen (AID 651610);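 also: 0% = plate neutral controls and 100% = maraviroc near 300 nM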
Conditions: HeLa-JRFL Env/CEM21 cell fusion, stronger effect = higher value; at 16.7 µM unless noted

Structure (SMILES)	inhibition
COc1ccc([Si](C)(C)[C@H]2[C@H](CCO)O[C@@]3(C(=O)N(Cc4cccc(N5CCOC5=O)c4)c4ccccc43)[C@@H]2C)cc1	61.7% (active)
COc1ccc(NC(=O)Nc2ccc3c(c2)CC(=O)N([C@H](C)CO)C[C@H](C)[C@H](CN(C)S(=O)(=O)c2ccccc2)O3)cc1	59.1% (active)
C[C@@H]1CN([C@@H](C)CO)S(=O)(=O)c2ccc(C#CC3(O)CCCC3)cc2O[C@H]1CN(C)C(=O)c1ccncc1	-22.7% (inactive)
C[C@@H]1CN([C@@H](C)CO)S(=O)(=O)c2ccc(C#CC3CCCC3)cc2O[C@H]1CN(C)S(C)(=O)=O	6.95% (inactive)
C[C@@H]1CCCCO[C@H](CN(C)Cc2ccccc2)[C@@H](C)CN([C@H](C)CO)C(=O)c2cc(NS(C)(=O)=O)ccc2O1	-1.64% (inactive)
C[C@@H]1CCCCO[C@H](CN(C)C(=O)Nc2ccccc2)[C@H](C)CN([C@@H](C)CO)C(=O)c2cc(N(C)C)ccc2O1	-23.9% (inactive)
CN1CCN(C(=O)C[C@H]2C[C@@H]3c4cc(NC(=O)Nc5ccc(C(F)(F)F)cc5)ccc4O[C@@H]3[C@H](CO)O2)CC1	7.48% (inactive)
C[C@H](CO)N1C[C@H](C)[C@@H](CN(C)CC2CC2)Oc2ccc(NC(=O)Nc3ccccc3)cc2CC1=O	-2.58% (inactive)
COc1ccc2c3c([nH]c2c1)[C@H](CO)N(C(=O)Nc1ccc(F)cc1)CC31CN(S(=O)(=O)c2cccc(F)c2)C1	-38.9% (inactive)
C[C@H]1CN([C@@H](C)CO)C(=O)c2cccc(NC(=O)Nc3ccc(C(F)(F)F)cc3)c2O[C@H]1CN(C)S(=O)(=O)c1ccccc1	69.3% (active)
C[C@@H]1CCCCO[C@H](CN(C)Cc2ccc(C(F)(F)F)cc2)[C@H](C)CN([C@H](C)CO)C(=O)c2cc(NC(=O)Nc3ccc(F)cc3)ccc2O1	9.27% (inactive)
COc1ccc(NC(=O)Nc2ccc3c(c2)C(=O)N([C@H](C)CO)C[C@@H](C)[C@@H](CN(C)C(=O)NC(C)C)OCCCC[C@H](C)O3)cc1	-15.9% (inactive)
CCCNC(=O)Nc1ccc2c(c1)C(=O)N(C)C[C@H](OC)[C@@H](C)CN(C)[C@@H](C)CO2	18.7% (inactive)
C[C@@H]1CN([C@@H](C)CO)C(=O)c2cc(NC(=O)Cc3ccccc3)ccc2O[C@@H]1CN(C)S(=O)(=O)c1ccccc1	-22.1% (inactive)
C[C@@H]1CN([C@@H](C)CO)C(=O)c2cc(N(C)C)ccc2O[C@H]1CN(C)Cc1ccc(C(F)(F)F)cc1	14.9% (inactive)
O=C(C[C@H]1C[C@H]2c3cc(NC(=O)c4ccc5c(c4)OCO5)ccc3O[C@H]2[C@@H](CO)O1)NCc1cccc(F)c1	-9.68% (inactive)
CNC[C@H]1Oc2c(NC(=O)Nc3cccc4ccccc34)cccc2C(=O)N([C@H](C)CO)C[C@H]1C	56.8% (active)
COc1ccc([Si](C)(C)[C@@H]2[C@@H](CCO)O[C@]3(C(=O)N(Cc4ccccc4)c4ccc(N5CCC5=O)cc43)[C@H]2C)cc1	15.1% (inactive)
C[C@@H]1CCCCO[C@H](CN(C)C(=O)Nc2ccc(C(F)(F)F)cc2)[C@@H](C)CN([C@@H](C)CO)C(=O)c2cc(NS(=O)(=O)c3cccs3)ccc2O1	3.25% (inactive)
C/C=C/c1ccc2c(c1)O[C@H](CN(C)C(=O)C1CCCCC1)[C@@H](C)CN([C@@H](C)CO)S2(=O)=O	8.29% (inactive)
N#C[C@@H]1[C@@H](c2ccc(-c3ccccc3F)cc2)[C@@H](CO)N1C(=O)c1ccccn1	16.4% (inactive)
